Four compounds from PubChem BioAssay (EPA / NIEHS) can be followed below.

The source made the active and inactive calls. Rule for the calls: active = hit-call score of the fitted dose curve at least 0.9, where 1 is the maximum; inactive = score below 0.9.

In general, AC50 refers to the concentration at which the activity in the assay is half-maximal.

Assay [1] concerns the target Transcription factor E2F1 (Homo sapiens) (UniProt Q01094). Briefly: ATG_E2F_CIS: Attagene CIS-FACTORIAL HepG2 Assay for human E2F Transcription Factor 1 (AID 2282935). Particulars: HepG2 Attagene cis-reporter, E2F reporter RNA transcripts; actives raise or lower the signal. In outline: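 First, HepG2 cells were transfected with reporter transcription units. Next, they were dosed for 24 h. Then RNA was isolated, converted to cDNA, PCR-amplified, FAM-labeled, HpaI-digested and analyzed by capillary electrophoresis.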

A short description of assay [2]: ATG_E_Box_CIS: Attagene CIS-FACTORIAL HepG2 Assay for human Enhancer Box (E-box) (AID 2282936). Particulars: HepG2 E-box cis-reporter transcription, actives raise or lower the signal. In short, it runs like this:
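Endogenous transcription factor activity was sensed in human HepG2 liver cells through transfected cis-promoter reporter units. After 24 h of dosing, total RNA was reverse-transcribed and reporter cDNA resolved by capillary electrophoresis.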

A short description of assay [3]: ATG_M_61_CIS: Attagene CIS-FACTORIAL HepG2 Assay for M61 Transcription Factor (Internal Marker) (AID 2282937). Particulars: HepG2 Attagene CIS-FACTORIAL M61 internal marker reporter; actives raise or lower the signal. In short, it runs like this:
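Endogenous transcription factor activity in HepG2 is read through transiently transfected cis-element reporter units. After 24 h dosing, RNA undergoes reverse transcription, PCR and primer extension with 6-FAM before capillary electrophoresis; DMSO-referenced bidirectional fit.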

Assay [4] can be described thus: ATG_EGR_CIS: Attagene CIS-FACTORIAL HepG2 Assay for human Early Growth Response 1 (EGR1) (AID 2282938). Particulars: HepG2 Attagene CIS-FACTORIAL EGR reporter mRNA; actives raise or lower the signal. In short, it runs like this:
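Activity is taken as induction or loss of reporter mRNA versus DMSO, fitted bidirectionally. Transcripts from cis-regulated reporter units in transiently transfected HepG2 were measured after 24 h by RT-PCR with capillary electrophoresis.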

The nature of assay [5]: ATG_M_19_CIS: Attagene CIS-FACTORIAL HepG2 Assay for M19 Transcription Factor (Internal Marker) (AID 2282939). Particulars: HepG2 Attagene CIS-FACTORIAL M19 internal marker reporter; actives raise or lower the signal. In outline: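 Internal marker readout, fitted in both directions against DMSO, from HepG2 cells carrying transfected cis-element reporter constructs; RT-PCR and capillary electrophoresis of reporter mRNA after 24 h exposure.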

Assay [6] in a line: ATG_ERE_CIS: Attagene CIS-FACTORIAL HepG2 Assay for Estrogen Response Element (ERE) (AID 2282940). The note with it: HepG2 ERE cis-reporter, Attagene RNA transcript; actives raise or lower the signal. In short, it runs like this:
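After 24 h compound treatment, RNA from transfected HepG2 cells was reverse-transcribed, reporter cDNA PCR-amplified, FAM-labelled, HpaI-cut and resolved by capillary electrophoresis. ERE-driven cis reporter transcripts reflect endogenous factors; gain or loss scored against DMSO.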

Assay [7] in a line: ATG_Ets_CIS: Attagene CIS-FACTORIAL HepG2 Assay for human Erythroblast Transformation Specific (ETS) (AID 2282941). Particulars: HepG2 ETS cis-reporter transcription, actives raise or lower the signal. In outline: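 Multiplexed reporter transcript profiling: HepG2, 24 h treatment, total RNA to cDNA, PCR, 6-FAM labelling, HpaI cut, capillary electrophoresis. Gain- or loss-of-signal fitted against DMSO.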

The target in assay [8] is Hepatocyte nuclear factor 3-beta (Homo sapiens) (UniProt Q9Y261). Briefly: ATG_FoxA2_CIS: Attagene CIS-FACTORIAL HepG2 Assay for human Forkhead box A2 (FOXA2) (AID 2282942). The note with it: HepG2 cis-reporter transcription factor activity, 24 h; actives raise or lower the signal. In outline: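 Reporter transcript induction is measured by fluorescence after capillary electrophoresis of RT-PCR products from HepG2 cells exposed 24 h. Cis-regulated reporter units report endogenous factor activity; curves fitted both directions against DMSO.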

Assay [9] can be described thus: ATG_FoxO_CIS: Attagene CIS-FACTORIAL HepG2 Assay for human Forkhead box O (FoxO) (AID 2282943). The note with it: HepG2 Attagene cis-reporter, FoxO element, mRNA; actives raise or lower the signal. In short, it runs like this: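 Values reflect reporter mRNA induction or loss in HepG2 cells 24 h post-dosing, fitted bidirectionally with DMSO as negative control and baseline. Detection used RT-PCR and fluorescence capillary electrophoresis.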

Assay [10] in a line: ATG_GATA_CIS: Attagene CIS-FACTORIAL HepG2 Assay for human GATA Binding Protein (AID 2282944). The note with it: HepG2 GATA cis-element reporter, Attagene multiplex mRNA; actives raise or lower the signal. In short, it runs like this:
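Reporter transcripts from a GATA cis-regulated unit, among multiplexed reporters in transfected HepG2 cells, were measured by RT-PCR with capillary electrophoresis after 24 h dosing. Induction or loss scored relative to DMSO.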

A short description of assay [11]: ATG_GLI_CIS: Attagene CIS-FACTORIAL HepG2 Assay for human Zinc Finger Protein GLI1 (AID 2282945). Particulars: HepG2, Attagene cis-factorial reporter mRNA, GLI element; actives raise or lower the signal. In outline:
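HepG2 cells transiently transfected with cis-promoter multiplexed reporter units report endogenous transcription factor activity. After 24 h chemical exposure, reporter mRNA was quantified by RT-PCR, 6-FAM labelling, HpaI digestion and capillary electrophoresis, with bidirectional fitting against DMSO.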

A short description of assay [12]: ATG_GRE_CIS: Attagene CIS-FACTORIAL HepG2 Assay for human Glucocorticoid Response Elements (GRE) (AID 2282947). The note with it: HepG2 GRE cis-reporter, Attagene multiplex mRNA; actives raise or lower the signal. In outline: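 Cells (HepG2) bearing transfected cis-promoter reporter transcription units were treated with chemical for 24 hours. Reporter mRNA was measured via RT-PCR with capillary electrophoresis, and activity was fitted in both directions relative to DMSO.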

Assay [13] can be described thus: ATG_ISRE_CIS: Attagene CIS-FACTORIAL HepG2 Assay for human Interferon Regulatory Factor 1 (IRF1) binding to an Interferon-Stimulated Response Element (ISRE) (AID 2282948). The note with it: HepG2 ISRE cis-reporter (Attagene), mRNA transcription readout; actives raise or lower the signal. In outline: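 Signal reflects induction or loss of ISRE-linked reporter mRNA in transiently transfected HepG2 cells after a 24 h treatment, detected by fluorescent RT-PCR fragments on capillary electrophoresis and normalised to DMSO.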

The nature of assay [14]: ATG_M_32_CIS: Attagene CIS-FACTORIAL HepG2 Assay for M32 Transcription Factor (Internal Marker) (AID 2282949).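 Note: background control marker of the multiplexed CIS panel rather than a real target.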 Particulars: HepG2 Attagene cis-factorial M32 reporter, mRNA; actives raise or lower the signal. In short, it runs like this:
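HepG2 human liver cells transiently transfected with cis-promoter-driven multiple reporter transcription units, dosed 24 h. Reporter mRNA quantified by RT-PCR, FAM-labelled primer extension, HpaI digest and capillary electrophoresis; bidirectional fit versus DMSO baseline.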

The nature of assay [15]: ATG_M_06_CIS: Attagene CIS-FACTORIAL HepG2 Assay for M06 Transcription Factor (Internal Marker) (AID 2282950). The note with it: HepG2 Attagene CIS-FACTORIAL M06 internal marker reporter; actives raise or lower the signal. In outline: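 Serves as a background control readout. Transfected HepG2 exposed to compounds for 24 h, then reporter transcripts quantified by fluorescent RT-PCR and capillary electrophoresis. Both directions fitted against DMSO baseline.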

For assay [16], the target named is Hypoxia-inducible factor 1-alpha (Homo sapiens) (UniProt Q16665). Briefly: ATG_HIF1a_CIS: Attagene CIS-FACTORIAL HepG2 Assay for human Hypoxia Inducible Factor 1 (HIF1A) (AID 2282951). The note with it: HepG2 Attagene cis-factorial HIF1a reporter transcription; actives raise or lower the signal. In short, it runs like this: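 Fluorescence intensity of capillary-separated, 6-FAM-labelled reporter amplicons gives mRNA induction in HepG2 cells carrying transfected cis-promoter reporter units; cells exposed 24 h, responses fitted up or down from DMSO.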

Assay [17] deals with Hepatocyte nuclear factor 6 (Homo sapiens) (UniProt Q9UBC0). Briefly: ATG_HNF6_CIS: Attagene CIS-FACTORIAL HepG2 Assay for human Hepatocyte Nuclear Factor 6 (HNF6) (AID 2282952). The note with it: HepG2 Attagene cis-factorial HNF6 reporter transcription; actives raise or lower the signal. In short, it runs like this:
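Endogenous factor activity read in transiently transfected HepG2 via promoter-regulated reporter transcripts. RNA harvested 24 h post-dosing, reverse-transcribed, PCR-amplified, FAM-labelled, HpaI-digested and resolved by capillary electrophoresis; fitted in both directions against DMSO.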

Assay [18] deals with Heat shock factor protein 1 (Homo sapiens) (UniProt Q00613). Briefly: ATG_HSE_CIS: Attagene CIS-FACTORIAL HepG2 Assay for human Heat Shock Transcription Factor 1 (HSE) (AID 2282953). Particulars: HepG2 HSE cis-reporter, Attagene RNA transcription; actives raise or lower the signal. In outline:
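Endogenous transcription factor activity in transiently transfected HepG2, read as reporter mRNA by RT-PCR with fluorescent capillary electrophoresis after 24 h. Gain or loss of signal fitted versus DMSO baseline.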

The nature of assay [19]: ATG_MRE_CIS: Attagene CIS-FACTORIAL HepG2 Assay for human Metal Responsive Element (MRE) (AID 2282954). The note with it: HepG2 MRE cis-reporter transcription, Attagene multiplex; actives raise or lower the signal. In short, it runs like this: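 Cells were transfected with cis-promoter reporter transcription units, then dosed for 24 h. RNA was reverse-transcribed, amplified, fluorescently labelled and resolved by capillary electrophoresis, and activity was fitted in both directions relative to DMSO.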

For assay [20], the target named is Bile acid receptor (Homo sapiens) (UniProt Q96RI1). Briefly: ATG_IR1_CIS: Attagene CIS-FACTORIAL HepG2 Assay for human Nuclear Receptor Subfamily 1 Group H Member 4 (NR1H4), IR1 submotif (AID 2282946). The note with it: IR1 reporter transcription, actives raise or lower the signal. In outline: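 Readout: reporter transcript levels by RT-PCR with fluorescent capillary electrophoresis, from HepG2 cells transiently transfected with multiplexed cis-regulated reporters and dosed 24 h. Gain- or loss-of-signal fitted versus DMSO negative control.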
Chain of Bile acid receptor (Homo sapiens) (Q96RI1 whole entry, looked up): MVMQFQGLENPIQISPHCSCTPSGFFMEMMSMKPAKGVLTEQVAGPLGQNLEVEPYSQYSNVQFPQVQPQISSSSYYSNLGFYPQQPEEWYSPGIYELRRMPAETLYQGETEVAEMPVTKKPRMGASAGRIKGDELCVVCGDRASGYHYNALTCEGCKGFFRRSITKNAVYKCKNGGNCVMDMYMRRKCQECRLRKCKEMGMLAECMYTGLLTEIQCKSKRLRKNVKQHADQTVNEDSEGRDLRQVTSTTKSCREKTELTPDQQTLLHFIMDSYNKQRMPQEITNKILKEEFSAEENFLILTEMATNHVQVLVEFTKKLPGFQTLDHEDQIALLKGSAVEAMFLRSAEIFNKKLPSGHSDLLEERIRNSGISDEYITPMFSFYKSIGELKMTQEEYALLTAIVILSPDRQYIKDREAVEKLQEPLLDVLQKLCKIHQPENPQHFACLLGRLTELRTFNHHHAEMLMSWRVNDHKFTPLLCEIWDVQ

Chain of Transcription factor E2F1 (Homo sapiens) (Q01094 whole entry, looked up): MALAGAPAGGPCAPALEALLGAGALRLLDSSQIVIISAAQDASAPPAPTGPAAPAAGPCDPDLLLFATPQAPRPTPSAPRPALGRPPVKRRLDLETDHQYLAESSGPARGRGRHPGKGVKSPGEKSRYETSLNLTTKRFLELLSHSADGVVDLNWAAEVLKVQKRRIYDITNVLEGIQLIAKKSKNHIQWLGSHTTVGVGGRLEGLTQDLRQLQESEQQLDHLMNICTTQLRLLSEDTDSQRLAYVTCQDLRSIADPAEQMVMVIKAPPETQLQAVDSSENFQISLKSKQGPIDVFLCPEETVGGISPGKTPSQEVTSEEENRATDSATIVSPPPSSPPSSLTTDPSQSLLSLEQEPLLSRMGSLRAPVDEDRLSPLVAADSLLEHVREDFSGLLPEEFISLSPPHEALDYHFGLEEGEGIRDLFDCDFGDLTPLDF
Chain of Hepatocyte nuclear factor 6 (Homo sapiens) (Q9UBC0 whole entry, looked up): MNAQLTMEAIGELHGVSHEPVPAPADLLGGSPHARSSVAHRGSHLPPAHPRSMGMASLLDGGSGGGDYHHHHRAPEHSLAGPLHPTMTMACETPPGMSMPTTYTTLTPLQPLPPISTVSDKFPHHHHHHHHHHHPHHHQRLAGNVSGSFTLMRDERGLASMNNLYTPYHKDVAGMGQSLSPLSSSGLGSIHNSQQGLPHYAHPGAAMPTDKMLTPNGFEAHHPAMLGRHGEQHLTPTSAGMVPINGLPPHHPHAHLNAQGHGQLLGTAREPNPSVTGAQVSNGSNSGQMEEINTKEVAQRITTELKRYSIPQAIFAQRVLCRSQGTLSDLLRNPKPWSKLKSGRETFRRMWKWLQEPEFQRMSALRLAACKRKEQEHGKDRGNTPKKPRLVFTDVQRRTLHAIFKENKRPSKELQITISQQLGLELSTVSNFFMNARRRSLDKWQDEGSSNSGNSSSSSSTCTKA
Chain of Heat shock factor protein 1 (Homo sapiens) (Q00613 whole entry, looked up): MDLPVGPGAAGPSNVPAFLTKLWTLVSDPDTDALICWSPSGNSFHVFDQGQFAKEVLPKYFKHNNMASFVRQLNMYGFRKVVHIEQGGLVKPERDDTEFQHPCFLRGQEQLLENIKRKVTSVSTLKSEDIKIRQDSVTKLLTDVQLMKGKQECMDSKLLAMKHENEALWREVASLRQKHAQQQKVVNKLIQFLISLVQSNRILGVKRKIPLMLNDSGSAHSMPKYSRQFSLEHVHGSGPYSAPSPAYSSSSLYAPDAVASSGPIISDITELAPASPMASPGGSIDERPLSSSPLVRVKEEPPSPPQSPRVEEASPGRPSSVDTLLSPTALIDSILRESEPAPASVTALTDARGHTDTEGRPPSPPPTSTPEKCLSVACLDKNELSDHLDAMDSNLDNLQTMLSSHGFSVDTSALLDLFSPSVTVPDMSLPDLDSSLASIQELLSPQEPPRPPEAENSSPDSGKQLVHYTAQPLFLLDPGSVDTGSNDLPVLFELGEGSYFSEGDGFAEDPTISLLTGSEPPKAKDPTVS
Chain of Hypoxia-inducible factor 1-alpha (Homo sapiens) (Q16665 whole entry, looked up): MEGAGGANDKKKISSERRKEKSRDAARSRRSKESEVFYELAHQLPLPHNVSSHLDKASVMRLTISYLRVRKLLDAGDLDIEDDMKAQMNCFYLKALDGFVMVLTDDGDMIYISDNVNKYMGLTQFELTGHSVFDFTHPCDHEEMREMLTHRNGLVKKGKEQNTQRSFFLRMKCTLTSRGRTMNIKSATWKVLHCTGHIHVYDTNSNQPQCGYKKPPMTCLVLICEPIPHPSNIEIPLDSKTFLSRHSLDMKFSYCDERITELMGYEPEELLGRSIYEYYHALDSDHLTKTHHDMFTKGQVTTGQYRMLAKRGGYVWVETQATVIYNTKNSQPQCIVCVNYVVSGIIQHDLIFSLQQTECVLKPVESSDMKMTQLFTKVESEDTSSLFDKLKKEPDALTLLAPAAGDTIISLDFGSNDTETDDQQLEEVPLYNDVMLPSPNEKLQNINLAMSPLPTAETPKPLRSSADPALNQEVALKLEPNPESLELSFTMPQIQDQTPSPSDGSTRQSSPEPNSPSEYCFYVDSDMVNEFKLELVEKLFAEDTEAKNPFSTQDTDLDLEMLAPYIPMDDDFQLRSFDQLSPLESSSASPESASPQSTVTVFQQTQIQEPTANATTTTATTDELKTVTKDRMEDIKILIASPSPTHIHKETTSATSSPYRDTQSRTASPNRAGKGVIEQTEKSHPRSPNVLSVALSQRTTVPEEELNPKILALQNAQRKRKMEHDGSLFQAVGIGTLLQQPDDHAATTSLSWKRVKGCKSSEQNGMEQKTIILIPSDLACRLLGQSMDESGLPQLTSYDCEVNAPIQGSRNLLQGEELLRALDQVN
Chain of Hepatocyte nuclear factor 3-beta (Homo sapiens) (Q9Y261 whole entry, looked up): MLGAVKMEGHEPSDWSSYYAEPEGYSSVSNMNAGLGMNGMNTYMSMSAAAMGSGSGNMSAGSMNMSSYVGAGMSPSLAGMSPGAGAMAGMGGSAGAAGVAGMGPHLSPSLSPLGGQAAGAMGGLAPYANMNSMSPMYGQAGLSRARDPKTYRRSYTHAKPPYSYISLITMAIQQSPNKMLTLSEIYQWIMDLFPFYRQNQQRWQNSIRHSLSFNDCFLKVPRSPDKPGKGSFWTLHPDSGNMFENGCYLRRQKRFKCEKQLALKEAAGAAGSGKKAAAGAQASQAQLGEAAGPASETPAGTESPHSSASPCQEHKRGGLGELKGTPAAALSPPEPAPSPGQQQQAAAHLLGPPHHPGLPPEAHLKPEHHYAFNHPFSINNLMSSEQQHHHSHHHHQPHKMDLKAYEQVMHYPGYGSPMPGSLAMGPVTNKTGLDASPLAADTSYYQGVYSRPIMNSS

For the compound `COC(=O)N(C(=O)N1CO[C@@]2(C(=O)OC)Cc3cc(Cl)ccc3C2=N1)c1ccc(OC(F)(F)F)cc1`, the outcome in assay [1], in assay [2], in assay [3], in assay [4], in assay [5] and in assay [6] was inactive. Further, the compound was classed as inactive in assay [7], in [8], in assay [9], in assay [10], in assay [11] and in assay [12]. The compound was called inactive in [13], in assay [14], in assay [15], in assay [16], in assay [17] and in [18]. Further, in assay [19], the concentration at half-maximal activity (AC50) was 2.11 µM (active).
For `CCCCC(C#N)(Cn1cncn1)c1ccc(Cl)cc1` (stereo not given), the outcome in [1], in [2], in assay [3], in [4], in assay [5] and in assay [6] was inactive. The compound was classed as inactive in [7], in assay [8], in assay [9], in [10], in [11] and in assay [12]. In addition, the compound was classed as inactive in assay [13], in assay [14], in assay [15], in assay [16], in [17] and in assay [18]. In addition, the result in assay [19] was inactive.
For `COC(=O)c1c(C(F)F)nc(C(F)(F)F)c(C2=NCCS2)c1CC(C)C`, the result in assay [1], in [3], in assay [4], in [5], in assay [7] and in assay [8] was inactive. The outcome in assay [9], in assay [11], in assay [13], in assay [14], in [15] and in assay [16] was inactive. Besides, the compound was called inactive in assay [17] and in [18]. Further, the AC50 in [2] is 9.92 µM (active); in assay [6], 13.8 µM (active); in assay [10] it was 88.5 µM (active); in assay [19], 18.5 µM (active).
Take `CC1(C)C(C(=O)OC(C#N)c2cccc(Oc3ccccc3)c2)C1(C)C` (stereo not given): the compound was called inactive in assay [1], in assay [2], in assay [3], in assay [4], in [5] and in assay [6]. Moreover, the outcome in assay [7], in [8], in assay [9], in [10], in assay [11] and in [20] was inactive. For the same compound, the result in assay [13], in assay [14], in assay [15], in assay [16], in assay [17] and in assay [18] was inactive. Also, the AC50 in [19] is 10.8 µM (active).
